Screens deposited in PubChem BioAssay by National Center for Advancing Translational Sciences (NCATS).
Sampled rows, rich in hits. Any-hit rate of the full collection: about 18%.
CtBP-E1A inh – inhibitors of CtBP/E1A interaction. 340,000 tested, 0.49% active. AlphaScreen GST-E1A/His-CtBP binding, 1536-well; hits give low values. AID 651724. activity change, % (no concentration beside the values); in the data active means activity change below about -65%; inconclusive means mostly about -30% to -63%
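Homogeneous bead-based format: GST-tagged E1A captured on glutathione donor beads, His-tagged CtBP on nickel acceptor beads; compounds precede bead addition by 2 h at 37 °C.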
Six1-Eya2 blk – blocks human Six1 binding to Eya2 | activity change, % (no concentration beside the values) | Q15475+O00167 | AlphaScreen GST-Six1/His-Eya2 binding, biochemical; hits give low values | 360,000 tested, 0.56% active; in the data active means activity change below about -65%; inconclusive means mostly about -30% to -63%
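Six1/Eya2 binding was read as AlphaScreen signal after compounds were pinned into GST-Six1 plus His-tagged Eya2 (5X stock 250/500 nM) in pH 8.0 Tris/NaCl/TCEP buffer, beads added, then incubated 1 h, 37 C, dark.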
DT40 TDP1 CPT – DT40-hTDP1 cell growth loss with CPT; Potency, µM (highest dose often 46.2 µM), for the others: top-dose activity change, negative = growth inhibition, usual class: inhibitors; chicken DT40 Tdp1-/-;hTDP1 cells + 20 nM CPT, ATP luminescence, 48 h; AID 686979; 420,000 tested, 12% active; further: potency means the concentration at half of the fitted maximal effect; nearly all actives have a fitted effect of over 55% in size
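Chicken DT40 Tdp1-/- cells stably complemented with human TDP1 were seeded at 400 cells/well in medium containing 20 nM camptothecin, exposed to pin-transferred compounds, and grown at 37 °C for at least 48 hr. Viability was read as ATP luminescence.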
TDP1 cell noCPT – qHTS for Inhibitors of human tyrosyl-DNA phosphodiesterase 1 (TDP1): qHTS in cells in absence of CPT; AID 686978, 2013; Potency, µM (highest dose often 46.2 µM), without a hit: top-dose activity change, negative = growth inhibition, most hits filed as inhibitors; 420,000 tested, 15% active; DT40 Tdp1-/- hTDP1 cells, no CPT, ATP luminescence, 48 h; further: potency means the concentration at half of the fitted maximal effect; nearly all actives have a fitted effect of over 55% in size
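A cellular qHTS used chicken DT40 cells lacking endogenous Tdp1 but carrying stably transfected human TDP1. Compounds were applied without camptothecin, and cell growth kinetics were judged by ATP-dependent luminescence after ≥48 hr.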
TDP1 inh – blocks human tyrosyl-DNA phosphodiesterase 1 | 350,000 tested, 0.28% active | AID 485290 | Q9NUW8 | Potency, µM (highest dose often 130 µM), without a hit: at the highest dose activity change, negative = inhibition, usual class: inhibitors | recombinant TDP1, AlphaScreen DNA substrate cleavage; further: potency means the concentration at half of the fitted maximal effect; nearly all actives have a fitted effect of over 40% in size
Target sequence (Q9NUW8 whole entry, looked up): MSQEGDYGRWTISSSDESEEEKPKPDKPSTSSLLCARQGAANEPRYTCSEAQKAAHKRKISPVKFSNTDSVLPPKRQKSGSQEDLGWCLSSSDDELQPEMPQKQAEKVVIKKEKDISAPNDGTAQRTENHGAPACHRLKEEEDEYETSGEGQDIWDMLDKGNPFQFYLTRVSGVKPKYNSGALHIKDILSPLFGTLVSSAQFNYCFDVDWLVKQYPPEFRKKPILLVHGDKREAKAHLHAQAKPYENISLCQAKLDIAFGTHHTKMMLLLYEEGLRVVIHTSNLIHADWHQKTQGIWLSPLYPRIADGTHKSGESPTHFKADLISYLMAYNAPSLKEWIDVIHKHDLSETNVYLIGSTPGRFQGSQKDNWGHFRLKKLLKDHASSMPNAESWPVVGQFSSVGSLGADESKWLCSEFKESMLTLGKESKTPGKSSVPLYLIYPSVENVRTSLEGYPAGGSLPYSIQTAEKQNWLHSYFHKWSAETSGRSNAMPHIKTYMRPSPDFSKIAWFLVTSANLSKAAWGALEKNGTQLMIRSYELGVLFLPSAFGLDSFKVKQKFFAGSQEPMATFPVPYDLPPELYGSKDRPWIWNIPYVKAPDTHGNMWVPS
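Recombinant human Tdp1 (E. coli-expressed, 1 nM final) preincubated with compounds 15 min at room temperature, then 5'-biotin/3'-phosphotyrosine-FITC DNA substrate (15 nM final) added for 5 min. AlphaScreen beads (10 ug/ml final) added 10 min; cleavage lowers signal.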
IL-1B inflam inh – inflammasome signaling inhibition, IL-1 beta readout; 360,000 tested, 4.7% active; activity change, % at 57.5 µM; AID 743279; THP-1 LPS/ATP IL-1B secretion, AlphaLISA, 16 h; hits give low values; in the data active means activity change below about -50%; inconclusive means mostly about -30% to -49%
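Secreted IL-1B measured by AlphaLISA bead assay after 16 h compound exposure of THP-1 cells; compounds (final up to 57.5 uM) added 1 h before LPS (250 ng/mL) and ATP (1.25 mM) stimulation; lower signal means less secretion.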
The depositor's hits bear a star; i = inactive; ? = inconclusive; . = not tested or not shown; [ ] = another dose, or the depositor's remark. Unless noted, the call rests on the fitted dose curve; in most records, active means well fitted curve in the direction sought with a large enough effect; inconclusive means small, poorly fitted or top-dose-only effect, or another doubt; inactive means no such curve, though single readings can be large; an effect the other way counts as inactive or inconclusive. On the % scale 0 is the no-effect control and ±100 the full control effect.

SMILES | CtBP-E1A inh | Six1-Eya2 blk | DT40 TDP1 CPT | TDP1 cell noCPT | TDP1 inh | IL-1B inflam inh
Cc1ccc(-c2cnc(NCc3c(F)cccc3Cl)n2C)cc1 | . | . | 15µM* | 23µM* | 5% | .
CCc1cc(C(=O)N2CCCC(C(=O)c3ccc(Oc4ccccc4)cc3)C2)n(C)n1 (configuration not stated) | 4 | 3 | 10µM* | 15µM* | 3% | -61*
CN(C(=O)c1ccc(OC2CCN(S(=O)(=O)N(C)C)CC2)cc1)C1CCCCC1 | -1 | 1 | 21µM* | ? | -1% | 18
COc1cc(C)ccc1OCCSc1nc2ccc(NC(=O)c3ccc4c(c3)OCO4)cc2s1 | . | . | -27% | ? | 1% | .
O=C(C1CCC1)N1CCc2cc(S(=O)(=O)N3CCN(c4ccccc4)CC3)ccc21 | . | . | -29% | -20% | -5% | .
Cn1c(=O)c2cc(NC(=O)CCc3ccccc3)ccc2n1Cc1cccc(C(F)(F)F)c1 | -2 | -4 | 16µM* | 13µM* | . | 9
Cc1cc(C)cc(NC(=S)N2CCN(S(C)(=O)=O)CC2)c1 | 7 | -5 | 10% | 2% | 1%[56.1 µM] | i
Cc1cccc(NC2=Nc3ccccc3N3C2=Nc2c(c(C)nn2-c2ccccc2)C3c2ccc(O)c(O)c2)c1 (configuration not stated) | 13 | 14 | ? | ? | -4% | -15
COc1cc(/C=N/Nc2nc(-c3ccc(S(=O)(=O)N(C)C)cc3)cs2)ccc1O | -2 | -6 | 8.2µM* | 7.3µM* | 7% | -91*
COc1[nH]c(/N=C/c2ccco2)c(C#N)c1C#N | . | . | 16µM* | ? | 3% | .
COc1cccc(-c2cc(C(=O)NCCc3ccc(OC)c(OC)c3)no2)c1 | . | . | 5% | 2% | -5% | .
Cc1cc(NNC(=O)c2cccc(C(F)(F)F)c2)nc2c1c(C)nn2C | . | 7 | 10µM* | 5.8µM* | 3% | -2
O=C(NC1CCCCC1)n1c(=O)oc2ccc(Cl)cc21 | 6 | 6 | 12µM* | 13µM* | 3% | -5
CCOC(=O)/C=C/C(=O)Nc1ccc(Oc2ccccc2)cc1 | 6 | -6 | ? | ? | 0% | -73*
O=C(NCCCN1CCCC1=O)c1cc(-c2ccc(F)cc2)nc2ccccc12 | -17 | 2 | ? | 26µM* | 1% | 5
Cc1ccc(-n2c(=O)c3cccnc3n2CC(=O)Nc2cc(Cl)ccc2C)cc1 | . | . | -15% | -21% | 3% | .
Cc1ccnc(NC(=O)c2cccc(S(=O)(=O)N3CCCc4ccccc43)c2)c1 | -3 | -3 | 21µM* | 21µM* | 0%[0.505 µM] | 4
Cc1ccc(OC(=O)Cn2c(C(F)(F)F)nc3ccccc32)cc1 | 4 | 9 | -7% | -13% | 3% | 12
COc1cc(NC(=O)CCCc2nnc3n(C)c(=O)c4sccc4n23)cc(OC)c1OC | . | . | 10% | 1% | 8% | .
O=C1CN(C(=O)c2c(F)cccc2Cl)C(c2ccc(F)cc2)c2cc(Br)ccc2N1 (configuration not stated) | . | . | ? | ? | 6% | .
Cc1cccc(NC(=O)C2CCN(S(=O)(=O)c3ccc4c(c3)C(C)(C)C(=O)N4C)CC2)c1C | 5 | 4 | ? | ? | . | -7
O=C(NCCc1ccccc1)c1ccc2c(c1)N(Cc1ccccc1Cl)C(=O)c1ccccc1S2 | . | . | ? | ? | -5% | .
Cc1cccc(OCC(=O)Nc2ccc(N3CCN(C(=O)c4ccccc4)CC3)cc2)c1C | 2 | -5 | ? | ? | 2% | i
COc1ccc(OC)c(NC(=O)C2(C)CCN2C(C)C)c1 (configuration not stated) | 17 | -2 | -18% | -22% | . | 0
CC(C)C(=O)NC(NC(=S)Nc1cccc2cccnc12)C(Cl)(Cl)Cl (configuration not stated) | -14 | -8 | 8.2µM* | 16µM* | 8% | 15
SMILES | CtBP-E1A inh | Six1-Eya2 blk | DT40 TDP1 CPT | TDP1 cell noCPT | TDP1 inh | IL-1B inflam inh
Cc1ccccc1OC1C(=O)N(CC2CCCO2)C1c1ccc2c(c1)OCO2 (configuration not stated) | . | 1 | 15µM* | 13µM* | 5% | 1
CCOc1ccc(NC(=O)CSc2nc(-c3ccccc3)c3cc(OCC)ccc3n2)cc1 | . | . | 15µM* | ? | 9% | .
Oc1ccc(-c2csc(Nc3ccc4c(c3)OCO4)n2)c(O)c1 | . | -22 | -8% | -21% | . | -28
Cc1ccc(Nc2nc3c(c(=O)[nH]2)CCCC3)cc1 | 7 | 2 | ? | ? | 2%[56.1 µM] | 46
C=CCn1c(NCc2cc(Cl)ccc2O)nc2ccccc21 | -13 | -21 | ? | ? | . | -69*
Cc1ccccc1NC(=O)COc1coc(CN2CCCc3ccccc32)cc1=O | -2 | -10 | 21µM* | 15µM* | -3% | -4
Cc1ccc(C)c(N2CCN(S(=O)(=O)c3ccc4c(c3)CCCN4C(=O)C3CCC3)CC2)c1 | . | . | 16µM* | 18µM* | 7% | .
COc1ccc(-c2noc(CN(C(=O)c3ccc(C)cc3C)C(C)C)n2)cc1 | . | . | 23µM* | 15µM* | 7% | .
Cc1c(C(=O)NCc2ccc(Cl)c(Cl)c2)sc(=O)n1Cc1ccccc1F | 5 | -4 | ? | ? | . | -15
C[C@@H]1CN([C@@H](C)CO)C(=O)CCCn2nncc2CO[C@H]1CN(C)Cc1ccc(Oc2ccccc2)cc1 | -2 | -3 | ? | 16µM* | . | -25
O=C1/C(=C/c2ccc(O)c([N+](=O)[O-])c2)SC(=S)N1Cc1ccccc1 | -2 | -2 | ? | 18µM* | 9% | 9
Cn1cccc1CN1CCC[C@]2(N[C@H](c3ccccc3)[C@@H]3C(=O)N(Cc4ccccc4)C(=O)[C@@H]32)C1=O | 1 | -9 | ? | ? | . | -20
Cc1ccccc1OCCC(=O)OCC(=O)Nc1ccc(N2CCOCC2)cc1 | 6 | 3 | 16µM* | ? | 1% | -62*
CCC(COC(=O)Nc1ccccc1)NC(=O)OC(C)C (configuration not stated) | 7 | 2 | ? | -26% | 3% | -19
CCN(CC)S(=O)(=O)c1cccc(C(=O)NC(C(=O)NCCc2ccccn2)C(C)C)c1 (configuration not stated) | 0 | 11 | -4% | -20% | 1% | 24
CSc1ccccc1C(=O)Nc1nccs1 | -5 | 6 | 4% | -17% | 4% | 18
O=C(OCC(O)CN1CCCCC1)C12CC3CC(CC(C3)C1)C2 (configuration not stated) | 1 | 4 | -12% | 5% | -3% | -7
Cc1ccccc1NC(=S)N(CCN1CCCCC1)Cc1ccco1 | -1 | -7 | -28% | ? | 2% | 16
